Shh pathway inh – Hedgehog pathway signaling inhibitors, primary screen, luminescence, Shh-LIGHT2 cells, Gli-luciferase. Shh-LIGHT2 Gli-luciferase reporter, 30 h. inhibition, % (no concentration beside the values). 22,000 tested, 2.1% active. AID 2313, 2010;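 active = mean inhibition across valid replicates above about 65%, limit read from the data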;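 note: pathway switched on by Shh-conditioned medium diluted 1 in 25 in low serum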
PD-1 reverse act – activators reversing PD-1 mediated T-cell inhibition, primary screen, luminescence, primary human CD4 T cells, PD-L1 beads. 29,000 tested, under 10 active. CellTiter-Glo 96 h. AID 2316, 2010. activation, % (concentration not given with the values); call rule not given here
MITF inhib – inhibitors of MITF, primary screen, MITF inhibitor project, cell-based, luminescence; TRPM1 promoter luciferase, 24 h; inhibition, % (test concentration not listed); 37,000 tested, 0.28% active; in the data active = inhibition above about 85%;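 note: human melanocyte line stably carrying TRPM1 promoter luciferase reporter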
Each line names hits and unclear results; the compound was inactive in the other large screens. Shown is part of a subset that was picked to be rich in hits.

C[C@H](CO)N1C[C@H](C)[C@H](CN(C)C(=O)Nc2ccc(F)cc2)Oc2ccc(NC(=O)Nc3ccc(F)cc3)cc2C1=O	Shh pathway inh 106.9
CC(=O)NC1CCCCc2sccc21 (stereo not drawn)	none (no result: Shh pathway inh)
CC(=C/C(=O)O)/C=C/c1ccccc1	none (no result: Shh pathway inh)
COc1ccc(OC)c(NC(=O)COc2ccc3c(C)cc(=O)oc3c2)c1	none (no result: Shh pathway inh)
COc1ccc(C(=O)NCC(=O)Nc2ccc(C)c(Cl)c2)cc1OC	none (no result: Shh pathway inh)
CC[C@H](CO)Nc1nc(NCc2ccccc2)c2ncn(C(C)C)c2n1	none
C[C@H](CO)N1C[C@H](C)[C@@H](CN(C)C(=O)Nc2cccc3ccccc23)Oc2c(NC(=O)Nc3ccc(F)cc3)cccc2C1=O	Shh pathway inh 79.8
CC(C)n1cnc2c(Nc3cccc(Cl)c3)nc(NCCO)nc21	Shh pathway inh 75
CC(C)(C)C(=O)CSc1ncnc2sc3c(c12)CCCC3	none (no result: Shh pathway inh)
CCN(CC)CCCn1c(-c2ccc(C)cc2)cn2c3ccccc3nc12	none (no result: Shh pathway inh)
C[C@@H]1CN([C@H](C)CO)C(=O)Cc2cc(NC(=O)Nc3ccc(F)cc3)ccc2O[C@H]1CN(C)Cc1ccc(Cl)c(Cl)c1	none
COc1ccc(S(=O)(=O)N(C)C[C@@H]2OCCCC[C@@H](C)Oc3ccc(NC(=O)CCCN(C)C)cc3C(=O)N([C@H](C)CO)C[C@@H]2C)cc1	none (no result: PD-1 reverse act)
CN1CCN(Cc2nc(N)nc(Nc3ccccc3)n2)CC1	none (no result: Shh pathway inh, PD-1 reverse act)
C[C@@H]1CN([C@H](C)CO)C(=O)c2cccc(NC(=O)Nc3ccc(F)cc3)c2O[C@@H]1CN(C)C(=O)Nc1cccc2ccccc12	none
COc1ccc(C[C@H](N)C(=O)N[C@@H]2[C@@H](CO)OC(n3cnc4c(N(C)C)ncnc43)[C@@H]2O)cc1 (stereo partly drawn)	Shh pathway inh 93, MITF inhib 106 (no result: PD-1 reverse act)
Cc1noc(C)c1S(=O)(=O)Nc1ccc2c(c1)C(=O)N([C@H](C)CO)C[C@H](C)[C@@H](CN(C)Cc1ccc3c(c1)OCO3)O2	none
C[C@]12CC[C@@H]3c4ccc(O)cc4CC[C@H]3[C@@H]1CC[C@@H]2O	Shh pathway inh 91 (no result: PD-1 reverse act)
CC(C)C[C@H]1C(=O)N2CCC[C@H]2[C@]2(O)O[C@](NC(=O)[C@@H]3C=C4c5cccc6[nH]c(Br)c(c56)C[C@H]4N(C)C3)(C(C)C)C(=O)N12	Shh pathway inh 82.9 (no result: PD-1 reverse act)
COc1ccc(S(=O)(=O)N(C)C[C@H]2Oc3c(NC(=O)Nc4ccccc4)cccc3C(=O)N([C@@H](C)CO)C[C@H]2C)cc1	none
C[C@@H]1CN([C@@H](C)CO)C(=O)c2cccc(NC(=O)NC3CCCCC3)c2O[C@@H]1CN(C)C(=O)Nc1ccc(F)cc1	none
CC(C)NC(=O)Nc1ccc2c(c1)C(=O)N([C@@H](C)CO)C[C@H](C)[C@H](CN(C)Cc1ccc3c(c1)OCO3)O2	none (no result: Shh pathway inh)
COc1c(C)c(O)c(C)c(O)c1C(=O)CCc1ccccc1	none
C[C@H](CO)N1C[C@H](C)[C@H](CN(C)Cc2ccc(Oc3ccccc3)cc2)Oc2ccc(NC(=O)C3CC3)cc2CC1=O	none
C[C@@H]1CN([C@@H](C)CO)C(=O)c2cccc(NC(=O)Nc3cccc4ccccc34)c2O[C@H]1CN(C)S(=O)(=O)c1ccc(F)cc1	none
CC(C)NC(=O)Nc1ccc2c(c1)C(=O)N([C@@H](C)CO)C[C@H](C)[C@H](CN(C)Cc1ccc(C(=O)O)cc1)O2	none (no result: Shh pathway inh)
C[C@H]1CN([C@@H](C)CO)C(=O)Cc2cc(NC(=O)Nc3ccc4c(c3)OCO4)ccc2O[C@@H]1CN(C)S(=O)(=O)c1cn(C)cn1	none
C[C@@H]1CN([C@@H](C)CO)C(=O)c2cc(NC(=O)C3CCCCC3)ccc2O[C@H]1CN(C)CC1CCCCC1	none
CCOC(OCC)P(=O)(O)CCCNCc1ccc(Cl)c(Cl)c1	MITF inhib 88 (no result: PD-1 reverse act)
C[C@@H]1CN([C@@H](C)CO)C(=O)c2cccc(NC(=O)Nc3ccc(F)cc3)c2O[C@H]1CN(C)S(=O)(=O)c1ccc(Cl)cc1	none (no result: PD-1 reverse act)
C[C@@H]1CN([C@@H](C)CO)C(=O)c2cc(NS(C)(=O)=O)ccc2O[C@H]1CN(C)C	none
COc1ccc(NC(=O)Nc2cccc3c2O[C@@H](CN(C)S(=O)(=O)c2ccc(C)cc2)[C@@H](C)CN([C@H](C)CO)C3=O)cc1	Shh pathway inh 93.6
C[C@]12CCC3c4ccc(O)cc4CC[C@H]3C1CC[C@H]2O (stereo partly drawn)	none
Cc1noc(C)c1S(=O)(=O)Nc1ccc2c(c1)C(=O)N([C@@H](C)CO)C[C@H](C)[C@@H](CN(C)Cc1ccc(C(F)(F)F)cc1)O2	none (no result: Shh pathway inh, PD-1 reverse act)
CC(C)CC1C(=O)N2CCC[C@H]2C2(O)O[C@](NC(=O)C3C=C4c5cccc6[nH]c(Br)c(c56)C[C@H]4N(C)C3)(C(C)C)C(=O)N12 (stereo partly drawn)	none (no result: PD-1 reverse act)
C[C@@H]1CN([C@@H](C)CO)C(=O)c2cc(NC(=O)Nc3ccc(F)cc3)ccc2O[C@H]1CN(C)C(=O)Nc1ccc(F)cc1	none
CC1(C)CC(C)(c2ccccc2)c2cc(SC#N)ccc2N1 (stereo not drawn)	Shh pathway inh 108
C[C@H](CO)N1C[C@H](C)[C@@H](CN(C)Cc2ccc3c(c2)OCO3)Oc2ccc(NS(=O)(=O)c3ccc(F)cc3)cc2C1=O	none (no result: Shh pathway inh)
N#CCCN(CCC#N)C(=O)c1cc(-c2ccccc2)nc2ccccc12	none (no result: Shh pathway inh, PD-1 reverse act)
C[C@H](CO)N1C[C@H](C)[C@H](CN(C)S(=O)(=O)c2ccc(F)cc2)Oc2c(NC(=O)Nc3ccccc3)cccc2C1=O	Shh pathway inh 99.6
C[C@H]1CN([C@@H](C)CO)C(=O)c2cccc(NC(=O)Nc3ccc(F)cc3)c2O[C@H]1CN(C)S(=O)(=O)c1ccc(F)cc1	Shh pathway inh 83.2
C[C@@H]1CN([C@H](C)CO)C(=O)c2cccc(NS(=O)(=O)c3cccs3)c2O[C@@H]1CN(C)Cc1ccc(C(F)(F)F)cc1	none
Cc1ccc(S(=O)(=O)Nc2ccc3c(c2)CC(=O)N([C@H](C)CO)C[C@H](C)[C@H](CN(C)CC2CC2)O3)cc1	none
CCOC(=O)c1ccc2nc(C(F)(F)F)nc(NCCCc3ccccc3)c2c1	none (no result: Shh pathway inh)
C[C@H]1CN([C@@H](C)CO)C(=O)c2cccc(NC(=O)C3CC3)c2O[C@H]1CN(C)S(=O)(=O)c1ccc(F)cc1	none (no result: PD-1 reverse act)
Cc1ccc(S(=O)(=O)N(C)C[C@H]2Oc3c(NC(=O)Nc4ccccc4)cccc3C(=O)N([C@H](C)CO)C[C@H]2C)cc1	none
COC(=O)c1cccc(NC(=O)CSc2nc(C)cc(C(F)(F)F)n2)c1	none (no result: Shh pathway inh)
C[C@H](CO)N1C[C@H](C)[C@@H](CN(C)S(=O)(=O)c2ccc(Cl)cc2)Oc2c(NC(=O)Nc3ccccc3)cccc2C1=O	none
CC(C)c1ccc(C2C(C#N)=C(N)C(C#N)(C#N)C3=CCN(C)CC32)cc1 (stereo not drawn)	Shh pathway inh 74
C[C@H]1CN([C@@H](C)CO)C(=O)c2cccc(NC(=O)C3CC3)c2O[C@@H]1CN(C)C(=O)Nc1ccc2c(c1)OCO2	none
CCN(CC)C(=S)Sc1ncnc2sc3c(c12)CCCC3	Shh pathway inh 90
C[C@@H]1CN([C@@H](C)CO)C(=O)c2cccc(NC(=O)Nc3ccccc3)c2O[C@@H]1CN(C)S(=O)(=O)c1ccc(F)cc1	none
C[C@@H]1O[C@@H](O[C@H]2[C@H](O)[C@@H](O[C@@H]3O[C@H](CO)[C@@H](O)[C@H](O[C@@H]4O[C@H](CO)[C@@H](O)[C@H](O)[C@H]4O)[C@H]3O)[C@H](O[C@H]3CC[C@@]4(C)C(=CC[C@@H]5C4CC[C@@]4(C)C5C[C@@H]5O[C@]6(CC[C@@](C)(CO[C@@H]7O[C@H](CO)[C@@H](O)[C@H](O)[C@H]7O)O6)[C@@H](C)[C@@H]54)C3)O[C@@H]2CO)[C@H](O)[C@H](O)[C@H]1O (stereo partly drawn)	Shh pathway inh 70
CC1=C(/C=C/C(C)=C/C=C/C(C)=C\C(=O)O)C(C)(C)CCC1	Shh pathway inh 82 (no result: PD-1 reverse act)

Assay outcomes: PubChem BioAssay, Broad Institute
